Assay [1] is described as follows: Nuclear factor erythroid 2-related factor 2/antioxidant responsive element (Nrf2/ARE) small molecule agonists: qHTS cell viability counter screen in human keratinocytes (AID 1919968; active = well fitted curve in the direction sought with a large enough effect in the repeat runs; an effect the other way counts as inactive or inconclusive; also: nearly all actives have a fitted effect of over 55% in size; also: potency is read from the fitted curve at half-maximal effect). A digest of the protocol:
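In human HaCaT keratinocytes stably expressing an ARE-driven luciferase, compound exposure lasted 23 h at 37 C under 5% CO2. Viable cells are quantified with a protease-based fluorogenic reagent (CellTiter-Fluor) read 1 h after addition.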

Assay [2] is described as follows: Nuclear factor erythroid 2-related factor 2/antioxidant responsive element (Nrf2/ARE) small molecule agonists: luciferase reporter gene qHTS assay in human keratinocytes (AID 1919969; also: nearly all actives have a fitted effect of over 35% in size; also: potency is read from the fitted curve at half-maximal effect). (In general: A reporter such as luciferase makes a cellular process visible.)
Assay [3] has as its target Gonadotropin-releasing hormone receptor (Homo sapiens) (UniProt P30968). The assay is described as follows: Human gonadotropin-releasing hormone receptor (GnRHR) small molecule agonists, calcium flux assay in GnRHR-HEK293 cells (AID 1920063). Also: nearly all actives have a fitted effect of over 35% in size. A digest of the protocol: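 Intracellular calcium rise is the read-out: engineered human GnRHR HEK293 cells, dye-loaded, are exposed to DMSO-dissolved compounds and fluorescence at Ex/Em 480/540 is tracked for 3 min.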
Background: Calcium assays in cells follow changes in intracellular calcium, usually with a dye or a luminescent sensor.

Assay [4] addresses KiSS-1 receptor (Homo sapiens) (UniProt Q969F8). The assay is described as follows: Human kisspeptin (KISS1R) small molecule agonists, calcium flux assay in KISS1R-HEK293 cells (AID 1920064; active = well fitted curve in the direction sought with a large enough effect in the repeat runs; an effect the other way counts as inactive or inconclusive). A digest of the protocol: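 Concentration-response testing used 15 concentrations in triplicate on human KISS1R-expressing HEK293 cells. Calcium-dependent fluorescence (Ex/Em 480/540) was followed kinetically for 3 min after compound transfer.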

Assay [5] is described as follows: G protein-coupled receptor (GPCR) small molecule agonists, calcium flux assay: HEK293 wild type cell line counter screen (AID 1920065). A digest of the protocol:
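Fluorescence intensity signals activation. After overnight (18 h) culture and a 1 h calcium dye load at 37 C, compounds are added by pin tool and the plate read at 480/540 nm for 3 min in 1 s steps.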

Assay [6] in a line: p53 small molecule agonists, cell-based qHTS assay with human liver microsomes (AID 1963577). A digest of the protocol:
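p53RE-bla cells, 4,000/well, compound added after 5 h, with human liver microsomes 0.5 mg/mL and NADPH 0.5 mg/mL final; 16 h at 37 C, then LiveBLAzer 2 h RT, fluorescence.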
(In general: qHTS replaces the single test concentration by a dilution series.)

Assay [7] can be described thus: p53 small molecule agonists, cell-based qHTS assay with rat liver microsomes (AID 1963578). A digest of the protocol:
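p53RE-bla cells, 4,000/well, pre-incubated 5 h, then given compounds plus rat liver microsomes (0.5 mg/mL final) and NADPH (0.5 mg/mL final). Incubation 16 h at 37 C; beta-lactamase reporter read by LiveBLAzer fluorescence after 2 h at room temperature.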

Assay [8] in a line: p53 small molecule agonists, cell-based qHTS assay with human liver microsomes: qHTS cell viability counter screen (AID 1963579). Also: nearly all actives have a fitted effect of over 45% in size. A digest of the protocol:
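p53RE-bla cells, 4,000/well, dosed 5 hours after plating, with human liver microsomes (0.5 mg/mL final) plus NADPH (0.5 mg/mL final), 16 hours at 37 C. Viability read as CellTiter-Glo luminescence after 30 min at room temperature.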

Assay [9] in a line: p53 small molecule agonists, cell-based qHTS assay with rat liver microsomes: qHTS cell viability counter screen (AID 1963580). Also: nearly all actives have a fitted effect of over 45% in size. A digest of the protocol:
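Rat liver microsome (0.5 mg/mL final) and NADPH (0.5 mg/mL final) co-incubation with compounds for 16 h at 37 C on HCT-116 p53RE-bla cells; cytotoxicity taken from intracellular ATP luminescence.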

Assay [10] in a line: p53 small molecule agonists, cell-based qHTS assay (AID 1963582; active = well fitted activation curve with a large enough effect in the signal ratio in the repeat runs, not every such curve was filed as active; the % refers to the signal ratio). A digest of the protocol:
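After plating, p53RE-bla cells sat 5 h in the incubator; compounds or DMSO vehicle were pinned in; a 16 h incubation at 37 C followed; FRET substrate was added and, 2 h later at RT, fluorescence was measured.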

The target of assay [11] is 5-hydroxytryptamine receptor 2A (Homo sapiens) (UniProt P28223). The assay is described as follows: 5-hydroxytryptamine receptor 2A (HTR2A) small molecule antagonists, cell-based qHTS assay (AID 1963586). Also: nearly all actives have a fitted effect of over 45% in size. A digest of the protocol: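 CHO cells stably expressing human HTR2A were plated for 18 h at 37 C, then loaded with calcium dye for 1 h. Compounds were preincubated 5 min at room temperature before DOI (4 nM solution) was added. Kinetic fluorescence was read for 3 min.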

Assay [12] has the same target. The assay is described as follows: 5-hydroxytryptamine receptor 2A (HTR2A) small molecule agonists, cell-based qHTS assay (AID 1963587). Also: nearly all actives have a fitted effect of over 30% in size. A digest of the protocol: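 Kinetic calcium-flux fluorescence (2 min, 1 sec intervals) after compound addition in agonist mode. HTR2A-CHO cells were cultured 18 h, then dye-loaded 1 h at 37 C.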
The target of assay [13] is Muscarinic acetylcholine receptor M1 (Homo sapiens) (UniProt P11229). Nature of the assay: Cholinergic receptor muscarinic 1 (CHRM1) small molecule antagonists, cell-based qHTS assay (AID 1963588). Also: nearly all actives have a fitted effect of over 40% in size. A digest of the protocol: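 Compounds were tested at 15 concentrations in three independent runs. Dye-loaded CHRM1-CHO cells were exposed 5 min at room temperature before stimulation by acetylcholine added at 50nM. Intracellular calcium was read kinetically on FDSS for 3 min.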

The target is the same in assay [14]. Nature of the assay: Cholinergic receptor muscarinic 1 (CHRM1) small molecule agonists, cell-based qHTS assay (AID 1963589). Also: nearly all actives have a fitted effect of over 35% in size. A digest of the protocol:
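Fluorescent calcium dye reports M1 activation in stably transfected CHO cells. Compounds, 15 concentrations, added after 1 h dye loading at 37 C; kinetic reading at 1 sec intervals.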

The nature of assay [15]: cAMP Responsive Elements (CRE) small molecule agonists, cell-based qHTS assay (AID 1963590). A digest of the protocol:
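Compound exposure lasted 3 h at 37 C/5% CO2 in CRE-bla HEK 293T cells grown in assay medium with 10% dialyzed FBS and 25 mM HEPES. Reporter signal came from LiveBLAzer B/G FRET substrate, 2 h, room temperature.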

Assay [16] is described as follows: cAMP Responsive Elements (CRE) small molecule antagonists, cell-based qHTS assay (AID 1963591; active = well fitted inhibition curve with a large enough effect in the signal ratio in the repeat runs, not every such curve was filed as active; the % refers to the signal ratio). A digest of the protocol:
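Stimulation used NKH477 at a final 0.25 uM for 3 h in compound-treated CRE-bla HEK293T cells, seeded 18 h beforehand. Reporter activity was measured with LiveBLAzer B/G FRET substrate after 2 h at room temperature.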

The target in assay [17] is Beta-2 adrenergic receptor (Homo sapiens) (UniProt P07550). The assay is described as follows: Adrenergic beta2 receptor (ADRB2) small molecule antagonists, cell-based qHTS assay (AID 1963592). Also: series mostly up to about 92 µM; nearly all actives have a fitted effect of over 50% in size. A digest of the protocol:
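Assay format: CHO-ADRB2 cells, 18-20hr seeding at 37C/5% CO2, then compound plus 1nM isoproterenol agonist mix for 0.5hr RT. Homogeneous time-resolved fluorescence cAMP detection after 1hr, expressed as 665/615 nm ratio.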

The target of assay [18] is D(2) dopamine receptor (Homo sapiens) (UniProt P14416). The assay is described as follows: Dopamine D2 receptor (DRD2) small molecule agonists, cell-based qHTS assay (AID 1963594). Also: nearly all actives have a fitted effect of over 35% in size. A digest of the protocol:
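cAMP accumulation in DRD2-HEK293 cells measured by HTRF after 1 h detection; compounds added 10 min before NKH477 (200nM […]) forskolin-analogue stimulation, 30 min at room temperature, with Ro20-1724 present at 0.1 mM final.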

The target is the same in assay [19]. Nature of the assay: Dopamine D2 receptor (DRD2) small molecule antagonists, cell-based qHTS assay (AID 1963595; active = well fitted inhibition curve with a large enough effect in the signal ratio in the repeat runs, with a control signal flat; the % refers to the signal ratio). A digest of the protocol:
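Human DRD2 antagonist qHTS measuring cAMP by HTRF. The cells are exposed to compound for 10 min, then to NKH477 (200 nM) and quinpirole (12 nM) for 30 min at RT, with Ro20-1724 (0.1 mM) present throughout.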

A short description of assay [20]: p53 small molecule agonists, cell-based qHTS assay: qHTS cell viability counter screen (AID 1963581). Also: nearly all actives have a fitted effect of over 45% in size. A digest of the protocol:
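Luminescence from CellTiter-Glo, reflecting ATP content, serves as the cytotoxicity measure; it is taken after the 2 h reporter substrate step in HCT-116 p53RE-bla cells dosed for 16 h at 37 C.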

A number with no mark means an inactive call. Results filed as inconclusive are left out. Active and inactive are the calls of the source. Unless noted, calls follow the shape of the full dose curve.

Chain of Muscarinic acetylcholine receptor M1 (Homo sapiens) (P11229 whole entry, looked up): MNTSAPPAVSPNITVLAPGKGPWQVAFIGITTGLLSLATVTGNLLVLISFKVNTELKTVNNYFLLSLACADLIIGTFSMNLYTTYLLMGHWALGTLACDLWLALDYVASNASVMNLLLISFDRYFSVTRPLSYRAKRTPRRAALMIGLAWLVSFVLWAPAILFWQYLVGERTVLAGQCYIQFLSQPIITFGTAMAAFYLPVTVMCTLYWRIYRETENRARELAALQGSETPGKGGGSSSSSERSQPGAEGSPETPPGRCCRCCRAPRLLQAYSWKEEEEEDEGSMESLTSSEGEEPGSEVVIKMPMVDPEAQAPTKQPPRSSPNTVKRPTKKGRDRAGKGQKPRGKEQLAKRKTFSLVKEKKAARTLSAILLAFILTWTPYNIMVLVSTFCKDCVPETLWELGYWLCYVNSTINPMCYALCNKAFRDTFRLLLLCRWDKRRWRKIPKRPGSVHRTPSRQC
Chain of Beta-2 adrenergic receptor (Homo sapiens) (P07550 whole entry, looked up): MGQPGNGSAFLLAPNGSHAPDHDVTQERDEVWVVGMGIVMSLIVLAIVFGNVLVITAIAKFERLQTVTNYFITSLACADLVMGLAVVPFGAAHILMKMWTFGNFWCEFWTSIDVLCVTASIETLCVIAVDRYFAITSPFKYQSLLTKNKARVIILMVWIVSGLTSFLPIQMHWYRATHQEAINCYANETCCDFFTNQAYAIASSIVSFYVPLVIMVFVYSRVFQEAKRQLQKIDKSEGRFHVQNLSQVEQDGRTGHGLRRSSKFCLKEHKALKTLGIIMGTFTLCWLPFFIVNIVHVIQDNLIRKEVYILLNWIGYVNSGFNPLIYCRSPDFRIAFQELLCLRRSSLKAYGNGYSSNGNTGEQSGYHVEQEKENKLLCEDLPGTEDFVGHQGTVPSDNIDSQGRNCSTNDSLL
Chain of 5-hydroxytryptamine receptor 2A (Homo sapiens) (P28223 whole entry, looked up): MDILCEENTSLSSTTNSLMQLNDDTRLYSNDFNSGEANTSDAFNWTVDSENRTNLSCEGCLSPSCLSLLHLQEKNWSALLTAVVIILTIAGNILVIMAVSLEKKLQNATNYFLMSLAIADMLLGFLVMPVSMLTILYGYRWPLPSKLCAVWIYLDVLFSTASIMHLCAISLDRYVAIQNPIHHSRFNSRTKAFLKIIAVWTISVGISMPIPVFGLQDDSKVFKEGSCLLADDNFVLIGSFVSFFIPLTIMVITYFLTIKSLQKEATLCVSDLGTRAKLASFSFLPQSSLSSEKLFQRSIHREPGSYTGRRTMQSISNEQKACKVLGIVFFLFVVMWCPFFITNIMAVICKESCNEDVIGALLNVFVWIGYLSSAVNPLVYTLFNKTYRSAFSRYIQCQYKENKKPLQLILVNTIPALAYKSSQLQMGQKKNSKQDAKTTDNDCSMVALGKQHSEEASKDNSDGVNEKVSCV
Chain of KiSS-1 receptor (Homo sapiens) (Q969F8 whole entry, looked up): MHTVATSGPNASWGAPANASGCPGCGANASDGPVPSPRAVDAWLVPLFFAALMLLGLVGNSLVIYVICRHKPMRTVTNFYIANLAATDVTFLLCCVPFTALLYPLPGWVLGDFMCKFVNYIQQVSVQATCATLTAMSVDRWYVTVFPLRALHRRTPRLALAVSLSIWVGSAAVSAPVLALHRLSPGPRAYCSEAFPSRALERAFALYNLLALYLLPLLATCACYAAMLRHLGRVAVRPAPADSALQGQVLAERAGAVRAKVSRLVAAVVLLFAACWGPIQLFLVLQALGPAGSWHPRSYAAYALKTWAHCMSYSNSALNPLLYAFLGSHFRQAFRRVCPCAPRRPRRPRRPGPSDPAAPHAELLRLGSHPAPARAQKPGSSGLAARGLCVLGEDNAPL
Chain of Gonadotropin-releasing hormone receptor (Homo sapiens) (P30968 whole entry, looked up): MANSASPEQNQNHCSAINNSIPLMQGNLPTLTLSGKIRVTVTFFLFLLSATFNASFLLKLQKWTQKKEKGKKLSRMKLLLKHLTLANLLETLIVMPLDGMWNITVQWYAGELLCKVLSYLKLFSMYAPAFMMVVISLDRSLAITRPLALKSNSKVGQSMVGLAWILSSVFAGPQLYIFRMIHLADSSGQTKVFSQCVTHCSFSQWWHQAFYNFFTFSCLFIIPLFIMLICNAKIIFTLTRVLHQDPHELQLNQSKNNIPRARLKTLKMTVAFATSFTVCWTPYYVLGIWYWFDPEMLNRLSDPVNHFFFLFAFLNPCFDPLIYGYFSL
Chain of D(2) dopamine receptor (Homo sapiens) (P14416 whole entry, looked up): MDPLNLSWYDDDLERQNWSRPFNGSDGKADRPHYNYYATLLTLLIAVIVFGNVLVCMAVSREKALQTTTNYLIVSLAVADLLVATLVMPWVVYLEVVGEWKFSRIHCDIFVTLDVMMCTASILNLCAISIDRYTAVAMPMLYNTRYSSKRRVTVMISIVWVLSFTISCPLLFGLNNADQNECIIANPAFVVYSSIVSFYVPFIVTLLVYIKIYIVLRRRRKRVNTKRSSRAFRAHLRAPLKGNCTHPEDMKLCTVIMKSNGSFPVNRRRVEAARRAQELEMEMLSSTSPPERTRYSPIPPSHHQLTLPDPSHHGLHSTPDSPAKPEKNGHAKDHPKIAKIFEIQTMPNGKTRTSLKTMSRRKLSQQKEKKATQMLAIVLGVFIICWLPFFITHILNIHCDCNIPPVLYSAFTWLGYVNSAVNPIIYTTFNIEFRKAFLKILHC

Take `CO[Si](CCCn1c(=O)n(CCC[Si](OC)(OC)OC)c(=O)n(CCC[Si](OC)(OC)OC)c1=O)(OC)OC`: the Potency result in assay [1], in assay [2], in assay [3], in assay [6], in assay [7] and in [8] was “inactive” in each case. For the same compound, the Potency entry in assay [9], in [10], in assay [11], in assay [12], in assay [13] and in [14] was “inactive” each time. The Potency result in assay [15], in assay [16], in assay [17], in assay [18] and in assay [19] was “inactive” in each case. Besides, the outcome in [4] and in assay [5] was inactive.

Regarding `CC(C)c1cc(C(C)C)cc(C(C)C)c1`, the Potency result in [1], in [2], in assay [3], in [6], in assay [7] and in [8] was “inactive” each time. Besides, the Potency entry in [9], in assay [10], in [11], in assay [12], in assay [13] and in assay [14] was “inactive” throughout. Also, the Potency entry in [15], in assay [16], in [17], in [18] and in [19] was “inactive” each time. For the same compound, the outcome in assay [4] and in assay [5] was inactive.

In the case of `CC(C)Oc1ccccc1O`, the Potency entry in assay [1], in [2], in assay [3], in [6], in assay [7] and in [8] was “inactive” in each case. For the same compound, the Potency entry in [9], in [10], in assay [11], in [12], in [13] and in assay [14] was “inactive” each time. The Potency result in assay [15], in [16] and in assay [17] was “inactive” each time. The result in assay [4] and in [5] was inactive.

As to `CN1CCN(N)CC1`, the Potency entry in assay [1], in assay [2], in assay [3], in assay [6], in assay [7] and in assay [8] was “inactive” throughout. In addition, the Potency result in [9], in assay [10], in assay [11], in assay [12], in [13] and in assay [14] was “inactive” each time. Further, the Potency result in assay [15], in assay [16], in assay [17], in [18] and in [19] was “inactive” each time. Further, the outcome in [4] and in assay [5] was inactive.

For `NC(=O)NS(=O)(=O)c1ccc(N)cc1`, the Potency entry in assay [1], in [2], in [3], in assay [6], in [7] and in assay [8] was “inactive” throughout. Besides, the Potency entry in [9], in assay [20], in [13], in assay [14], in [16] and in [17] was “inactive” throughout. Further, the Potency result in assay [18] and in assay [19] was “inactive” throughout. Besides, the result in assay [4] and in [5] was inactive.

Turning to `C=C1CC[C@H](O)C/C1=C\C=C1/CCC[C@]2(C)[C@@H]([C@H](C)CCCC(C)C)CC[C@@H]12`, the Potency entry in assay [1], in assay [3], in assay [6], in assay [7], in [8] and in assay [9] was “inactive” throughout. Also, the Potency result in assay [20], in assay [16], in [17], in assay [18] and in assay [19] was “inactive” in each case. Moreover, the Potency in assay [2] was 21.5 µM (active). In addition, the result in assay [4] and in assay [5] was inactive.

In the case of `CN(C(=O)CCCOc1ccc2[nH]c(=O)ccc2c1)C1CCCCC1`, the Potency in [1] was 10.6 µM (active). Besides, the Potency result in assay [2], in [3], in assay [6], in assay [7], in assay [8] and in assay [9] was “inactive” in each case. Moreover, the Potency result in assay [20] and in [17] was “inactive” throughout. For the same compound, the outcome in assay [4] and in assay [5] was inactive.

Turning to `NNc1nc(-c2ccc([N+](=O)[O-])cc2)cs1`, the Potency in assay [1] and in assay [2] was 30.6 µM (active) throughout. For the same compound, the Potency result in [3], in [6], in assay [7], in assay [8], in assay [9] and in assay [20] was “inactive” in each case. The Potency entry in [12], in assay [13], in assay [14] and in assay [19] was “inactive” throughout. For the same compound, the outcome in assay [4] and in assay [5] was inactive.

Source of the values: PubChem BioAssay (Tox21).
